# Data published in paper PMC7862700, “An all-to-all approach to the identification of sequence-specific readers for epigenetic DNA modifications on cytosine”.
# Columns and labels:
# Assay in all cases: DAPPL (digital affinity profiling via proximity ligation, sequencing); 10 mM Tris-HCl pH 7.5, 50 mM NaCl, 1 mM DTT, 4% glycerol, room temperature, 30 min; GST-TFs on glutathione beads, 16-mer random dsDNA library, 0.1% formaldehyde crosslink after washing; high values mean tight binding
# FLI1 = molecular target: T1, FLI1 (Homo sapiens, UniProt Q01543 1-452); details: protein: recombinant; tags: N-terminal GST; dsDNA, one strand shown
# T1 sequence: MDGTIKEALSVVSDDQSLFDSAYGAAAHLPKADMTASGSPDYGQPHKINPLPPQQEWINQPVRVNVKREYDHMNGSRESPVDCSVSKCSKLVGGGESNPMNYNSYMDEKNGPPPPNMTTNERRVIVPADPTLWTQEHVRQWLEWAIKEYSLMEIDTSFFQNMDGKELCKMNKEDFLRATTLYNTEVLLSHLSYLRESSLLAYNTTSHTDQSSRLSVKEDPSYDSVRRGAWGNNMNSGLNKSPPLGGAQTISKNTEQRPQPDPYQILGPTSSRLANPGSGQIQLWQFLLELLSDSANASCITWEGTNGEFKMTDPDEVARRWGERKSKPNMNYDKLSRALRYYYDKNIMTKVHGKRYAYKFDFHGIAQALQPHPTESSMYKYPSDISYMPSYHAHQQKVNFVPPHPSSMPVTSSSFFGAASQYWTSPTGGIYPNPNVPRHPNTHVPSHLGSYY
# Method in brief: (§1)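 Human transcription factors were made in yeast as GST fusions, captured on glutathione beads and barcoded with DNA. With a tag-only sample included, the pool was incubated with 200 nmole of a random double-stranded 16-mer DNA library in Tris/NaCl/DTT/glycerol buffer at room temperature for 30 min, then crosslinked with 0.1% formaldehyde after washing, ligated by proximity, amplified and sequenced. For binding signal, each hexamer's read frequency for a factor is divided by its frequency for the tag-only sample.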
# ELK1 = molecular target: T2, ELK1 (Homo sapiens, UniProt P19419 1-428); details: protein: recombinant; tags: N-terminal GST; dsDNA, one strand shown
# T2 sequence: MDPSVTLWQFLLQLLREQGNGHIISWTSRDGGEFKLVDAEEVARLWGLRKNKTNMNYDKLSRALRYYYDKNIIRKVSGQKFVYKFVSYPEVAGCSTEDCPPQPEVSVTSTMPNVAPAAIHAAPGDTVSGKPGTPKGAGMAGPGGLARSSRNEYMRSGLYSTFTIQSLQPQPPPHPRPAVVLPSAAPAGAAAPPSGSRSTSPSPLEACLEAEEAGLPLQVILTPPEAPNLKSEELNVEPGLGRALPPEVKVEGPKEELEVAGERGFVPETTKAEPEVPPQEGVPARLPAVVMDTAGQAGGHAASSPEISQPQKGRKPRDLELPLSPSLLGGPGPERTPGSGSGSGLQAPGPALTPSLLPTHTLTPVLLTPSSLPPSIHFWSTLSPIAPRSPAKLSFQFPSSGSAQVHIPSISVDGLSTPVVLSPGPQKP
# Method in brief: as §1
# GABPA = molecular target: T3, GABPA (Homo sapiens, UniProt Q06546 1-454); details: protein: recombinant; tags: N-terminal GST; dsDNA, one strand shown
# T3 sequence: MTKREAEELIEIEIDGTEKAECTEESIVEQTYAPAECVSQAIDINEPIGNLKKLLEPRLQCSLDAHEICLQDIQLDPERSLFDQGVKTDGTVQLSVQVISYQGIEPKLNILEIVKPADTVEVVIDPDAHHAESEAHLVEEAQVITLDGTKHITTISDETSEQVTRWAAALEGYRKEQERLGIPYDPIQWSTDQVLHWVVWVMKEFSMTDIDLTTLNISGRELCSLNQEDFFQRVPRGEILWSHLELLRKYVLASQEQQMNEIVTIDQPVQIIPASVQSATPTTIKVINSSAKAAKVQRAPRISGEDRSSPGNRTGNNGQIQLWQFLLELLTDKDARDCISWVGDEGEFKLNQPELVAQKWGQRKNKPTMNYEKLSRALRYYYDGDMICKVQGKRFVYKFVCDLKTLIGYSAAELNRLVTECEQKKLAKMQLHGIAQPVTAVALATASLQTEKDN
# Method in brief: as §1
# ERG = molecular target: T4, ERG (Homo sapiens, UniProt P11308 1-479); details: protein: recombinant; tags: N-terminal GST; dsDNA, one strand shown
# T4 sequence: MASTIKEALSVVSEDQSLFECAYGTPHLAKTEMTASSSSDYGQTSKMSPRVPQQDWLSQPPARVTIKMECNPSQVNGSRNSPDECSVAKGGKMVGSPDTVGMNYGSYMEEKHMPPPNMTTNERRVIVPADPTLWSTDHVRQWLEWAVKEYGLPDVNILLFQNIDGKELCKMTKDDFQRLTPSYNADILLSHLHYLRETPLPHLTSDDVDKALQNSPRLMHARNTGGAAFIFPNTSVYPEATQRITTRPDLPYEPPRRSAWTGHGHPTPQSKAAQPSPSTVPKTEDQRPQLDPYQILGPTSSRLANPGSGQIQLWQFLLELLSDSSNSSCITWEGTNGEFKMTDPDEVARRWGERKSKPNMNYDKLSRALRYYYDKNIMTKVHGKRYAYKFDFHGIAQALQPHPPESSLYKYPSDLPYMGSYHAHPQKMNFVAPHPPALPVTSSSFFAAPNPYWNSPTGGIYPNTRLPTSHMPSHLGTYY
# Method in brief: as §1
# ELF1 = ELF1 (Homo sapiens, UniProt P32519 1-619); details: protein: recombinant; tags: N-terminal GST; dsDNA, one strand shown
# ELF1, sequence (P32519 whole entry): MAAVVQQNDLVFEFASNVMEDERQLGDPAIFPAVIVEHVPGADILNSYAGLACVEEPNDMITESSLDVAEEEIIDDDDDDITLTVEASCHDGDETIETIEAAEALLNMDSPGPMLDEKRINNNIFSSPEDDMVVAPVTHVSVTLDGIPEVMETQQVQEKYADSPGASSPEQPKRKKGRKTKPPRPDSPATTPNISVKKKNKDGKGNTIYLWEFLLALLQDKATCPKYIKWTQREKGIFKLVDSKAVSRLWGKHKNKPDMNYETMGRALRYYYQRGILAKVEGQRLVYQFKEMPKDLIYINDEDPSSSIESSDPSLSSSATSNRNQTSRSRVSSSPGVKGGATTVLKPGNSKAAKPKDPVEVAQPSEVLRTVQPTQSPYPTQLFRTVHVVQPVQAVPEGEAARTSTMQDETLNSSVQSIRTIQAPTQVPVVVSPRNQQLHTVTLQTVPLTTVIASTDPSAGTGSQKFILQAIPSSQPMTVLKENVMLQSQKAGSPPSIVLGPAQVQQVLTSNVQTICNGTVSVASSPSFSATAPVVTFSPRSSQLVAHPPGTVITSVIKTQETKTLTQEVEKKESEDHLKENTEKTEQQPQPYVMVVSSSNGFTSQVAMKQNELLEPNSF
# Method in brief: as §1
# EHF = molecular target: T5, EHF (Homo sapiens, UniProt Q9NZC4 1-300); details: protein: recombinant; tags: N-terminal GST; dsDNA, one strand shown
# T5 sequence: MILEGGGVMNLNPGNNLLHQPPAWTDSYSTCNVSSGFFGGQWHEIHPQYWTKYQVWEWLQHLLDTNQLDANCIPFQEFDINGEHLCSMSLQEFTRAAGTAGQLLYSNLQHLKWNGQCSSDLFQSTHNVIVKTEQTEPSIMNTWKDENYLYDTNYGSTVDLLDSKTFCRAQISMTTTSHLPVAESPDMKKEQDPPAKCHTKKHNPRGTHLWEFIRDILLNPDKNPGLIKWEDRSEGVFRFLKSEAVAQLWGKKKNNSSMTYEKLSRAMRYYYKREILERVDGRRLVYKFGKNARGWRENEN
# Method in brief: as §1
# SPI1 = SPI1 (Homo sapiens, UniProt P17947 1-270); details: protein: recombinant; tags: N-terminal GST; dsDNA, one strand shown
# Method in brief: as §1
# SPIB = SPIB (Homo sapiens, UniProt Q01892 1-262); details: protein: recombinant; tags: N-terminal GST; dsDNA, one strand shown
# SPIB, sequence (Q01892 whole entry): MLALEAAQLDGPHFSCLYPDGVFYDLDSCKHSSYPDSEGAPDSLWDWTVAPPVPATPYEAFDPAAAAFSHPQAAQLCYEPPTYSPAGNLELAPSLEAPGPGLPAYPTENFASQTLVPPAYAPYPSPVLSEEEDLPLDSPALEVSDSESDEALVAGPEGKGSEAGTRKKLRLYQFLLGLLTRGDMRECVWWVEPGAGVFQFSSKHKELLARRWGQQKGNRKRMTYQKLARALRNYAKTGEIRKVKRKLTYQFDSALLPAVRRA
# Method in brief: as §1
# ELK3 = molecular target: T6, ELK3 (Homo sapiens, UniProt P41970 1-407); details: protein: recombinant; tags: N-terminal GST; dsDNA, one strand shown
# T6 sequence: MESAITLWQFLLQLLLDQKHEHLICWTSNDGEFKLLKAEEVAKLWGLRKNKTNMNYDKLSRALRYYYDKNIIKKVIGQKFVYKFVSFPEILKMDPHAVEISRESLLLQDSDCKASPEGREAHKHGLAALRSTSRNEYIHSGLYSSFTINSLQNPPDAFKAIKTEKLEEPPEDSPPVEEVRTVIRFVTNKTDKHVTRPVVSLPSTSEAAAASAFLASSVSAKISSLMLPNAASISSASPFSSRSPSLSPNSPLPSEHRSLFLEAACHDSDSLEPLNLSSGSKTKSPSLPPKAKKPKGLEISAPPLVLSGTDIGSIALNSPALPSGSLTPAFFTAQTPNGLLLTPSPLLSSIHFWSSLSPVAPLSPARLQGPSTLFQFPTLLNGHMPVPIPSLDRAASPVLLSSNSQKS
# Method in brief: as §1
# FEV = molecular target: T7, FEV (Homo sapiens, UniProt Q99581 1-238); details: protein: recombinant; tags: N-terminal GST; dsDNA, one strand shown
# T7 sequence: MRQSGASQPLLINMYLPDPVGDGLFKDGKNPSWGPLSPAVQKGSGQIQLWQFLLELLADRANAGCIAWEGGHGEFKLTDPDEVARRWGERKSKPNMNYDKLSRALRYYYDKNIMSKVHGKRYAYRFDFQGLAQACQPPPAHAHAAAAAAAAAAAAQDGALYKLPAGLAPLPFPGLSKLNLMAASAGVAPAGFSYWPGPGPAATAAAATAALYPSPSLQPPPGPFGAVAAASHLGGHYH
# Method in brief: as §1
# ETV5 = ETV5 (Homo sapiens, UniProt P41161 1-510); details: protein: recombinant; tags: N-terminal GST; dsDNA, one strand shown
# ETV5, sequence (P41161 whole entry): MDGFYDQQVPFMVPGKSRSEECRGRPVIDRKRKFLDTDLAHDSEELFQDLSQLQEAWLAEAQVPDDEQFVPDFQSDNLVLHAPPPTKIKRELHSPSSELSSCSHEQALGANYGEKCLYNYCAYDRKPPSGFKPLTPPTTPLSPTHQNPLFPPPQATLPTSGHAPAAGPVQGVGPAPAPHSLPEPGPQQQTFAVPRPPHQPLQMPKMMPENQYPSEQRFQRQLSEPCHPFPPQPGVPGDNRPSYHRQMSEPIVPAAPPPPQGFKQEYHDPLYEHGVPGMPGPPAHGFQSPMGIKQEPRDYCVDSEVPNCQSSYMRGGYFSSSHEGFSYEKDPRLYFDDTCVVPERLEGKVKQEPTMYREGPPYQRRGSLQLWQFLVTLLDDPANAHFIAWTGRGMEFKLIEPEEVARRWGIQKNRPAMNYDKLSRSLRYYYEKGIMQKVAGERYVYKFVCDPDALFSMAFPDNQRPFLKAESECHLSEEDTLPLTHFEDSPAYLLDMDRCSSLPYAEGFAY
# Method in brief: as §1
# HSF1 = HSF1 (Homo sapiens, UniProt Q00613 1-529); details: protein: recombinant; tags: N-terminal GST; chain copies: 3; dsDNA, one strand shown
# HSF1, sequence (Q00613 whole entry): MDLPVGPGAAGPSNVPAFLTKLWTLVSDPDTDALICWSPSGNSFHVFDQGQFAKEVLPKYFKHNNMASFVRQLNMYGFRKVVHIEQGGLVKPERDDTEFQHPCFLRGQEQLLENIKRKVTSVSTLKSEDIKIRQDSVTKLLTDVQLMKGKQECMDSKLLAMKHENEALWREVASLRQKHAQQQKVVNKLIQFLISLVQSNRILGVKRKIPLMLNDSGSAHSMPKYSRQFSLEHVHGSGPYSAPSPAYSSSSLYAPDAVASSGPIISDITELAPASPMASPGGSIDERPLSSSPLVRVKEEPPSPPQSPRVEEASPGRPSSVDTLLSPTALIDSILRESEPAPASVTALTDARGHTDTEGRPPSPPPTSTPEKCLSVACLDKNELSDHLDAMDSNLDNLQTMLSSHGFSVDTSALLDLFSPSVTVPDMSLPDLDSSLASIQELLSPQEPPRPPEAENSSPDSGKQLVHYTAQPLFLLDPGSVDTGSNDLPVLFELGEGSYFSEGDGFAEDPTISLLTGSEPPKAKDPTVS
# Method in brief: as §1
# SPIC = molecular target: T8, SPIC (Homo sapiens, UniProt Q8N5J4 1-248); details: protein: recombinant; tags: N-terminal GST; dsDNA, one strand shown
# T8 sequence: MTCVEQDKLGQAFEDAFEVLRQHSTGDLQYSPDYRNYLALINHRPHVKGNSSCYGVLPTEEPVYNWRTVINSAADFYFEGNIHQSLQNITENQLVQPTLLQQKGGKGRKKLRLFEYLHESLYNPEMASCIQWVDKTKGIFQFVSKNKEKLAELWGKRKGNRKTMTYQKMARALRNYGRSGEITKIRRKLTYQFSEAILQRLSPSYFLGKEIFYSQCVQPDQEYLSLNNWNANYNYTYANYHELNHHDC
# Method in brief: as §1
# ELF4 = ELF4 (Homo sapiens, UniProt Q99607 1-663); details: protein: recombinant; tags: N-terminal GST; dsDNA, one strand shown
# ELF4, sequence (Q99607 whole entry): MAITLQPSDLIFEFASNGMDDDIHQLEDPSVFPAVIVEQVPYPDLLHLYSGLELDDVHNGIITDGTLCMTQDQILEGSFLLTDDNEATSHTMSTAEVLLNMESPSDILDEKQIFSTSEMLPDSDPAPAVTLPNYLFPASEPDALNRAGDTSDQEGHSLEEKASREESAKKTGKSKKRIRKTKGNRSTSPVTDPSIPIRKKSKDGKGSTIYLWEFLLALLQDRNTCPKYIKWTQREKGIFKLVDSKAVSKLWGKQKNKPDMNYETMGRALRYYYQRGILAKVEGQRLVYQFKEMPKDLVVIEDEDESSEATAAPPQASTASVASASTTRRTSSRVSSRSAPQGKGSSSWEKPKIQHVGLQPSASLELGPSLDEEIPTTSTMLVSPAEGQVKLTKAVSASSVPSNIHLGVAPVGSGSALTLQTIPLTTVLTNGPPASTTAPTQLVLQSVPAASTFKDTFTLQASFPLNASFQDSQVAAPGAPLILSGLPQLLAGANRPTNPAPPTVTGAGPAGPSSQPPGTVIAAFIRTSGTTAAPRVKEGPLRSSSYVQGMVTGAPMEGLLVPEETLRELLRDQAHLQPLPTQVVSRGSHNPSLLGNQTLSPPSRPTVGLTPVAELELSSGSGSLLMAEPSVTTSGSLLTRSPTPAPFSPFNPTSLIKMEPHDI
# Method in brief: as §1
# ELK4 = molecular target: T9, ELK4 (Homo sapiens, UniProt P28324-2 1-405); details: protein: recombinant; tags: N-terminal GST; dsDNA, one strand shown
# T9 sequence: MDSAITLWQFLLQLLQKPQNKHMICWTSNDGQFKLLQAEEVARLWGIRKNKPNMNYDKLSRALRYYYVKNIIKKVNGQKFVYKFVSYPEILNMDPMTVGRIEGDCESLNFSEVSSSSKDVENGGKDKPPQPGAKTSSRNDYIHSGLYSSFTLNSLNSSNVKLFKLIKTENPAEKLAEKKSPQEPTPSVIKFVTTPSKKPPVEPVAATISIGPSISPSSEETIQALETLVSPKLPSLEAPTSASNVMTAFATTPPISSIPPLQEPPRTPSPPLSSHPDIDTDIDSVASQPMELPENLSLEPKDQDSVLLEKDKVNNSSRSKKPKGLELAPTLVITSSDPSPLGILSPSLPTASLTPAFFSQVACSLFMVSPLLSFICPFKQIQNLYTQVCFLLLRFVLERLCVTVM
# Method in brief: as §1
# ETV2 = molecular target: T10, ETV2 (Homo sapiens, UniProt O00321 1-342); details: protein: recombinant; tags: N-terminal GST; dsDNA, one strand shown
# T10 sequence: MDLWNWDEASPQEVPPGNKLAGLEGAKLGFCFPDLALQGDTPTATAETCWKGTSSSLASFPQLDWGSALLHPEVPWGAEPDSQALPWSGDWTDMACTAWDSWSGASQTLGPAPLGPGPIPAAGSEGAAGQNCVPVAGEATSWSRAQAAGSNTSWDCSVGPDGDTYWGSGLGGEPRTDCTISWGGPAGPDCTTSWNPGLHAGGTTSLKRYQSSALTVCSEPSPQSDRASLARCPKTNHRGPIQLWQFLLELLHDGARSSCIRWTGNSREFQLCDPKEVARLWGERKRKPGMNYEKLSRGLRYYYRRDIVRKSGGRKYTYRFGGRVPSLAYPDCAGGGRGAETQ
# Method in brief: as §1
# ELF3 = molecular target: T11, ELF3 (Homo sapiens, UniProt P78545 1-371); details: protein: recombinant; tags: N-terminal GST; dsDNA, one strand shown
# T11 sequence: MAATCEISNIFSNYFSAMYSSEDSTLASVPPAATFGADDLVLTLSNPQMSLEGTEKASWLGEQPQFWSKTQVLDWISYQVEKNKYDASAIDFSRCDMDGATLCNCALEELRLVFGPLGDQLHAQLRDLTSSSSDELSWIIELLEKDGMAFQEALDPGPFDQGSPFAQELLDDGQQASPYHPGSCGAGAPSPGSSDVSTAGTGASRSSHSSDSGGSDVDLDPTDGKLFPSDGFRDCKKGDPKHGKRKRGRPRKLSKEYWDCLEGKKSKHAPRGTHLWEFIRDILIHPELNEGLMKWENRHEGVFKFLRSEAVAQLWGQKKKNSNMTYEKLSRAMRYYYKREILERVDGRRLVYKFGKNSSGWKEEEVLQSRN
# Method in brief: as §1
# CRX = CRX (Homo sapiens, UniProt O43186 1-299); details: protein: recombinant; tags: N-terminal GST; dsDNA, one strand shown
# CRX, sequence (O43186 whole entry): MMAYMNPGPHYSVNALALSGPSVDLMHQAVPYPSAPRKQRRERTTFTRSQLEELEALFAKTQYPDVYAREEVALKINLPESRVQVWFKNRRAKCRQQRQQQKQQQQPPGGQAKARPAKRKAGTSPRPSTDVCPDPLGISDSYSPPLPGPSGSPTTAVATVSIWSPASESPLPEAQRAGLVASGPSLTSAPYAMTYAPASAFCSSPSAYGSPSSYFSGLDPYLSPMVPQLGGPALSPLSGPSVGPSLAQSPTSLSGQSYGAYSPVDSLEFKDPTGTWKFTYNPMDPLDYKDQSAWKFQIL
# Method in brief: as §1
# ETV1 = ETV1 (Homo sapiens, UniProt P50549 1-477); details: protein: recombinant; tags: N-terminal GST; dsDNA, one strand shown
# ETV1, sequence (P50549 whole entry): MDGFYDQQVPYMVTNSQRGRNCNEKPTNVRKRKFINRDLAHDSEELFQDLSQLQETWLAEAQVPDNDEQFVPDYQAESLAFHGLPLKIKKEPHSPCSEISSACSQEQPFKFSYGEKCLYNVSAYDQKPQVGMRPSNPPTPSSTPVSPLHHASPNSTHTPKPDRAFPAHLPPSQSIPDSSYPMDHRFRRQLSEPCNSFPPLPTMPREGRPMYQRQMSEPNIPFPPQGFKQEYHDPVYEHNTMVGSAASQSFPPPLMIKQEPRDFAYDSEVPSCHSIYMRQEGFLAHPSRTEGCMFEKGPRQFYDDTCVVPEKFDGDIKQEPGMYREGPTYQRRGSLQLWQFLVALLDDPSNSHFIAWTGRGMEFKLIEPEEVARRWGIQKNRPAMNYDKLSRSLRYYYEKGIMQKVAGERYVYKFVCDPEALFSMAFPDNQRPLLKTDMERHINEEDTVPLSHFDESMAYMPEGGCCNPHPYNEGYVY
# Method in brief: as §1
sequence,measurement,setting,value
ACCGAT,binding signal,FLI1,"1.14 fold enrichment (6-mer frequency, TF over GST control)"
same,binding signal,ELK1,"1.12 fold enrichment (6-mer frequency, TF over GST control)"
same,binding signal,GABPA,"1.2 fold enrichment (6-mer frequency, TF over GST control)"
same,binding signal,ERG,"1.07 fold enrichment (6-mer frequency, TF over GST control)"
same,binding signal,ELF1,"1.17 fold enrichment (6-mer frequency, TF over GST control)"
same,binding signal,EHF,"1.16 fold enrichment (6-mer frequency, TF over GST control)"
same,binding signal,SPI1,"1.1 fold enrichment (6-mer frequency, TF over GST control)"
same,binding signal,SPIB,"1.13 fold enrichment (6-mer frequency, TF over GST control)"
same,binding signal,ELK3,"1.04 fold enrichment (6-mer frequency, TF over GST control)"
same,binding signal,FEV,"1.06 fold enrichment (6-mer frequency, TF over GST control)"
same,binding signal,ETV5,"1.08 fold enrichment (6-mer frequency, TF over GST control)"
same,binding signal,HSF1,"1.14 fold enrichment (6-mer frequency, TF over GST control)"
same,binding signal,SPIC,"1.33 fold enrichment (6-mer frequency, TF over GST control)"
same,binding signal,ELF4,"1.24 fold enrichment (6-mer frequency, TF over GST control)"
same,binding signal,ELK4,"1.15 fold enrichment (6-mer frequency, TF over GST control)"
same,binding signal,ETV2,"1.19 fold enrichment (6-mer frequency, TF over GST control)"
same,binding signal,ELF3,"1.22 fold enrichment (6-mer frequency, TF over GST control)"
same,binding signal,CRX,"1.24 fold enrichment (6-mer frequency, TF over GST control)"
same,binding signal,ETV1,"1.12 fold enrichment (6-mer frequency, TF over GST control)"
